# Source: PubChem BioAssay (National Center for Advancing Translational Sciences (NCATS))
# NPSR antag – blocks cAMP signaling of the human neuropeptide S receptor; Q6W5P4; 1% of 220,000 active; CHO-NPSR cells, cAMP TR-FRET, antagonist mode; AID 1461; Potency, µM (series often up to 38.3 µM), for the others: at the highest dose activity change, negative = inhibition, actives largely listed as inhibitors; also: potency is read from the fitted curve at half-maximal effect; nearly all actives have a fitted effect of over 50% in size
# Target sequence (Q6W5P4 whole entry, looked up): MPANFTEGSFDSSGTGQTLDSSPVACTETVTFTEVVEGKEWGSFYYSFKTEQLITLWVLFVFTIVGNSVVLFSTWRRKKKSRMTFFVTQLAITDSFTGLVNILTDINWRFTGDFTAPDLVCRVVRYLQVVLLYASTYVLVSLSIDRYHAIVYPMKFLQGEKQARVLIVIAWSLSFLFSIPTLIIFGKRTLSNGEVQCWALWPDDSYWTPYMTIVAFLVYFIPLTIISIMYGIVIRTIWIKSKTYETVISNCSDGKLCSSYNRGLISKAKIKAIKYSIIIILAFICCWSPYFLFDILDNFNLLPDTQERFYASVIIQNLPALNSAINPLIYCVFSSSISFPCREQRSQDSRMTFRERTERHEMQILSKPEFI
# PNC assembly inh – inhibitors of perinucleolar compartment assembly. PC3M PTB-GFP, PNC prevalence imaging, 16 h; active compounds read low. 3.1% of 140,000 active. activity change (PNC), negative = inhibition, % at 10 µM;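 active = readout at or below -70, meaning at least 70% loss of cells showing the perinucleolar compartment, a nuclear body marking cancer cells; inconclusive = readout between -30 and a set limit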;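 also: plate controls were DMSO wells for no effect and camptothecin positive control wells for full effect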
#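 Compounds are pinned in duplicate onto adhered PC3M cells stably expressing GFP-tagged PTB and incubated 16 h at 37 C. Cells are then fixed, nuclei stained with Hoechst, and PNC-positive cells counted.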
# Tau fibril ThT – blocks human tau fibril formation measured by thioflavin T. P10636. recombinant tau K18 P301L, heparin-induced fibrillization, ThT fluorescence. Potency, µM (titrated, usually from 57.4 µM), for inactives: at the highest dose activity, negative = inhibition, usual class: inhibitors. 2.1% of 270,000 active. AID 1460; also: potency is read from the fitted curve at half-maximal effect; nearly all actives have a fitted effect of over 55% in size
# Target sequence (P10636 561-689 P618L limits assumed): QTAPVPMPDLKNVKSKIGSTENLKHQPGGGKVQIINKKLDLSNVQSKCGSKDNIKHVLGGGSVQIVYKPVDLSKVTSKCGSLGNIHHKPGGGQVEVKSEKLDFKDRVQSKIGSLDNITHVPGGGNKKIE
#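 Heparin-induced fibrillization of the P301L-mutant K18 repeat-domain fragment of human tau was followed by ThT binding in quantitative high-throughput format.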
# Tau fluor counter – counter-screen for tau fibril formation inhibitors | tau K18 P301L (four-repeat tau fragment) Alexa594 fluorescence, heparin fibrillization | Potency, µM (doses to about 57.7 µM), for inactives: top-dose activity change, negative = decrease | 0.93% of 280,000 active | AID 1463; also: potency is read from the fitted curve at half-maximal effect; nearly all actives have a fitted effect of over 55% in size
#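 Human K18 P301L tau (15 uM unlabeled plus 0.24 uM Alexa 594-labeled, final) in 100 mM sodium acetate pH 7 was mixed with compound and 20 uM heparin and incubated 6 hr at 37 C.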
# Tau FP inhib – inhibitors of human tau fibril formation; Potency, µM (series often up to 57.7 µM), inactives show at the highest dose activity, negative = inhibition, most hits filed as inhibitors; 0.39% of 280,000 active; P10636; K18 P301L tau heparin fibrillization, Alexa594 FP, 6 h; also: potency is read from the fitted curve at half-maximal effect; nearly all actives have a fitted effect of over 55% in size
#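 Recombinant K18 P301L […], labeled with Alexa 594 at 0.24 uM over 15 uM unlabeled; heparin inducer 20 uM final; 37 C, 6 hr; FP endpoint.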
# KDM4E inh – inhibitors of human JMJD2E histone demethylase; JMJD2E catalytic domain, FDH-coupled NADH fluorescence (FDH is formaldehyde dehydrogenase); Potency, µM (doses to about 57.1 µM), for inactives: at the top dose activity change, negative = inhibition, actives largely listed as inhibitors; 1.6% of 230,000 active; AID 2147; active = well fitted inhibition curve with a large enough effect, not every such curve was filed as active; inconclusive = small, poorly fitted or top-dose-only effect, or another doubt; inactive = no such curve, though single readings can be large or run the other way;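 also: potency is read from the fitted curve at half-maximal effect; 0% = wells with enzyme and -100% = buffer wells without enzyme; nearly all actives have a fitted effect of over 50% in size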
# Numbers without * were called inactive; ? = inconclusive; nt = no result shown; ! = a repeat was not active; [ ] = remark or other dose. Only some compounds are listed: those with a hit (about 5.1% of all), similar ones and a draw of the others. Unless noted, calls follow the shape of the dose curve; as a rule, active = well fitted curve in the direction sought with a large enough effect; inconclusive = small, poorly fitted or top-dose-only effect, or another doubt; inactive = no such curve, though single readings can be large; an effect the other way counts as inactive or inconclusive. Unless noted, % is scaled to controls: 0 for no effect and ±100 for the full control effect.
SMILES,NPSR antag,PNC assembly inh,Tau fibril ThT,Tau fluor counter,Tau FP inhib,KDM4E inh
COC(=O)c1ccccc1NC(=O)c1ccccc1SC,-6%[46.1 µM],18,12%,0%,-10%,-9%
COC(=O)c1cc2oc(C)cc2n1Cc1c(C)cc(C)cc1C,nt,nt,-12%,-11%,-1%,nt
O=C1c2oc3ccccc3c(=O)c2C(c2ccccc2F)N1Cc1ccc2c(c1)OCO2 (stereo not given),nt,nt,-4%,-14%,-4%,nt
CCOC(=O)c1ccc(NC(=O)CC2Nc3cc(C)c(C)cc3NC2=O)cc1 (stereo not given),nt,nt,?,14µM*[quencher],9%,nt
CCOc1cc(/C=N/NC(=O)COc2nc(C)cc(COC)c2C#N)ccc1O,6%,15,-12%,-13%,1%,-6%
Cc1[nH]c2ccccc2c1C(=O)CN1CCCCC1C (stereo not given),-15%[46.1 µM],-96*,11%,8%,-4%,1%
CCC1c2ccc(C)n2CCN1C(=O)Nc1cc(Cl)ccc1OC (stereo not given),-23%,20,22µM*,-28%,?,0%
COCCNC(=O)CSCc1nc(-c2ccc(SC)cc2)oc1C,5%[46.1 µM],-89*,-5%,3%,7%,?
CCc1nnc(NC(=O)C(=O)NCCOC(=O)c2ccccc2Cl)s1,-10%[46.1 µM],-109*,?,-14%,-4%,-6%
CCOc1ccc(-n2c(SCC(=O)N3CCCCC3)nc3c([nH]c4ccccc43)c2=O)cc1,nt,nt,-2%,-7%,-10%,nt
O=S(=O)(Nc1ccc(N=Nc2ccccc2)cc1)c1ccccc1,-49%,-28,16µM*,?,?,8%
Cc1cc(C)c(S(=O)(=O)/N=C2/C=C(SCC(=O)O)C(=O)c3ccccc32)cc1C,4%,nt,7.1µM*,?,10µM*,?
COC(=O)c1c(NC(=O)COC(=O)c2ccc(NC(=O)CC#N)cc2)sc2c1CCCCC2,-9%,nt,-14%,-22%,-1%,5µM*
COc1cccc(NC(=O)C(Cc2ccccc2)NC(=O)C2CCC(C)CC2)c1 (stereo not given),-12%,-119*,-13%,-11%,-10%,-9%
COc1cccc(N2CC(NC(=O)c3ccc(S(=O)(=O)N4CCOCC4)cc3)CC2=O)c1 (stereo not given),nt,nt,-5%,-1%,-7%,nt
N#Cc1ccc(-c2ccco2)nc1SCC(=O)c1ccc(Cl)cc1,-11%[46.1 µM],-6,5µM*,?,-4%,?
C[C@@]1(C(=O)O)NCCc2cc(O)c(O)cc21,nt,nt,25µM*,?,?,?
CCC(C)NC(=O)C1CCCCN1S(=O)(=O)c1ccc(F)cc1 (stereo not given),-6%[46.1 µM],?,-7%,-10%,-4%,1%
CCOc1ccc(Nc2nc3c(c(=O)[nH]2)CCCC3)cc1,-14%[46.1 µM],?,-10%,-14%,?,9%
CCOC(=O)C1=C(N)Oc2c(oc(CO)cc2=O)C1c1ccc(F)cc1 (stereo not given),-4%[46.1 µM],-100*,1%,2%,2%,6%
O=C(NCC(c1cccnc1)N1CCc2ccccc21)C(=O)Nc1ccccc1F (stereo not given),nt,nt,-9%,?,6%,nt
CCOC(=O)C1CCN(C(=O)C2CCN(C3=NS(=O)(=O)C(c4ccc(C)c(C)c4)=C3C)CC2)CC1,nt,nt,?,0%,6%,nt
O=C(Nc1ccc(Nc2ccncc2)cc1)c1ccc(Nc2ccnc3ccc([N+](=O)[O-])cc23)cc1[N+](=O)[O-],13%,nt,?,11µM*[quencher],-3%,?
O=c1c2ccccc2nc(COc2ccccc2)n1/N=C/c1ccc(O)cc1O,-48%,nt,?,16µM*[quencher],-4%,?
COc1ccc(/C=N/Nc2cc(N3CCCC3)nc(N3CCCC3)n2)cc1,13µM*,nt,?,?,-3%,?
CCC(=O)N1CCN(c2ccc(Cl)cc2NC(=O)c2ccc(N3CCCC3)c([N+](=O)[O-])c2)CC1,?,20,?,-10%,12%,7%
COc1cc(CNC(C)(C)CO)cc(Br)c1OCc1ccc(Cl)cc1,-35%,62,-13%,-10%,-1%,-12%
O=c1nc(/C=C/c2ccc(-c3ccc(F)cc3)o2)cc(C(F)(F)F)[nH]1,-8%[46.1 µM],8,16µM*,-16%,-7%,-11%
